Consider 96 compounds from PubChem BioAssay AID453 (PCMD, 2006).

About 75 (0.1%) of roughly 63,000 compounds were called active. For the sample, actives were picked, then their nearest neighbours and some compounds at random. Values without a mark were called inactive. Rule as the data show it: active = inhibition above about 21%; inactive = the rest.

In this test the target is Cathepsin B (Homo sapiens) (UniProt P07858). The test can be described thus: blockers of cathepsin B proteolysis – biochemical, fluorogenic substrate, primary screen (AID 453).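 Also: 0% = enzyme with no compound and 100% = no enzyme blank.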 The settings on record: purified cathepsin B, fluorescence, stronger effect = higher value,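 tested at 10 µM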.
For `COCCN(C(=O)CCC(=O)Nc1ccccn1)C(C(=O)NCCC(C)C)c1ccc(OC)cc1` (stereo unspecified), the inhibition – broadly, the drop in the measured response relative to a control, in per cent – was -1.72%.
Under `C=CCNc1nc(C)nc(OC)n1` stands 3.19%.
For the compound `Cc1ccc(NC(=O)CN(C)S(=O)(=O)c2cnc[nH]2)cc1C`, the inhibition was 3.83%.
For `Cc1cc(NC(=O)CSc2nnc(-c3ccc(Cl)s3)o2)no1`, the inhibition was 1.24%.
Then `N#Cc1ccccc1-n1c(N)c(C(=O)N2CCCC2)sc1=S`, with 4.81%.
Then `CCOC(=O)c1c(NC(=O)CSc2nnc(Cc3csc(N)n3)n2C)sc(C)c1C`, with 1.53%.
On to `CC(C)OC(=O)c1cc(NC(=O)C2C3CCC(O3)C2C(=O)O)cc(C(=O)OC(C)C)c1` (stereo unspecified), for which the inhibition was 2.7%.
Under `COc1ccc(-c2cc(C(=O)NC(C(=O)O)C(C)C)c(C)o2)cc1OC` (stereo unspecified) stands 5.71%; under `COCCn1c(SCC(=O)Nc2cc(Cl)ccc2OC)nc2c(c1=O)SC(C)C2` (stereo unspecified), -1.89%; under `N#CCSc1nc2ccccc2c(=O)n1-c1ccccc1`, 5.09%.
Under `OCc1nc(CO)n(Cc2ccccc2)n1` stands 5.1%; under `Cc1ccc(NC(=O)NCC(c2cccnc2)N2CCOCC2)cc1` (stereo unspecified), -2.73%; under `CCOC(=O)N1CCN(C(=O)C2CCCN(c3ncnc4c3sc3cccc(F)c34)C2)CC1` (stereo unspecified), -3.56%.
As to `CC(C)C(=O)N1CCN(c2nc(-c3ccccc3)c3c(c2C#N)CC(C)(C)OC3)CC1`, the inhibition is 1.01%.
Then `CC(CCc1ccccc1)NC(=O)c1ccc(Br)o1` (stereo unspecified), with -4.56%; and `CC(C)(C)n1nnnc1C(c1cccs1)N(Cc1cccnc1)CC1CCCO1` (stereo unspecified), with 3.9%.
Under `CCOc1cc(-c2conc2N)cc(OCC)c1OCC` stands 0.88%; under `CC1CSc2nnc(CCc3ccccc3)n21` (stereo unspecified), -1.7%; under `CCOC(=O)CCc1c(C)c(C#N)c2[nH]c3ccccc3n2c1=O`, 2.21%.
Then `CCC(c1nnnn1C1CCCC1)N1CCN(C(=O)c2ccco2)CC1` (stereo unspecified), with 4.25%; and `O=c1[nH]c(=O)n(Cc2ccco2)c2c1C(C(F)(F)F)(C(F)(F)F)N=C(c1ccco1)N2`, with 3.15%; and `COc1ccccc1-c1nnc(SCC(=O)N2CC(C)CC(C)C2)o1` (stereo unspecified), with -0.15%.
For the compound `CCCn1c(C(O)c2cc(OC)ccc2OC)nc2ccccc21` (stereo unspecified), the inhibition was 5.72%.
Take `COc1ccc(C(=O)Nc2ccc3c(c2)OCO3)cc1OC`: the inhibition is 1.65%.
Then `COC(=O)CCNc1ccc2c(c1)OCCO2`, with -7.3%; and `Cc1noc(/C=C/N(C)C)c1S(=O)(=O)N1CCCC(C(=O)NCc2ccco2)C1` (stereo unspecified), with 4.93%.
Regarding `CCc1nc(Nc2ccc3nccnc3c2)c2oc3ccccc3c2n1`, the inhibition was -2.31%.
Regarding `Cc1ccc(-c2nn(-c3ccccc3)cc2CN(Cc2ccccc2)C(=O)CCC(=O)O)o1`, the inhibition was -3.71%.
Under `CC(Sc1nncs1)C(=O)NCc1ccc2c(c1)OCO2` (stereo unspecified) stands -5.21%; under `Cc1ccc2c(c1)N(CC(=O)N1CCCc3ccccc31)C(=O)C(C)O2` (stereo unspecified), 3.31%; under `CN(Cc1ccccc1)C(=O)CCNC(=O)Cn1cnc2ccccc2c1=O`, -3.16%.
Under `COCCn1c(-c2ccc(OC)c(OC)c2)nc2ccccc21` stands 4.56%.
Under `Cc1ccc(NC(=O)CSc2nnc(-c3cnccn3)n2Cc2ccco2)cc1C` stands 3.51%; under `Cc1cc2cc(CN(Cc3cccs3)Cc3nnnn3CC3CCCO3)c(=O)[nH]c2cc1C` (stereo unspecified), 4.13%.
As for `COC(=O)Nc1nc2ccc(Sc3ccccc3)cc2[nH]1`, the inhibition is 4.96%.
Under `CCOC(=O)N1CCN(S(=O)(=O)c2cc(Br)cc3c2N(C(=O)C2CC2)CC3)CC1` stands 2.46%; under `Cn1nnnc1SCC(=O)N1CCN(C(c2ccccc2)c2ccccc2)CC1`, 8.32%; under `CC1COC2C(O1)N(S(C)(=O)=O)CCN2S(C)(=O)=O` (stereo unspecified), 3.14%.
In the case of `CCOc1cc(C(=O)Nc2ncccn2)cc(OCC)c1OCC`, the inhibition was -3.7%.
Then `CSc1ncccc1C(=O)OCC(=O)N1CCOCC1`, with 4.46%; and `CC(C)(C)Oc1ncc(Br)c(OC(C)(C)C)n1`, with -1.01%.
Consider `CCCSC1=C(C#N)C(c2ccccc2C)C(C(=O)OC)C(=O)N1` (stereo unspecified), for which the inhibition is -3.07%.
Under `Cc1ccsc1CNn1cnnc1SCc1ccccc1F` stands 2.13%; under `Cc1ccccc1Nc1nnc(C)c(=O)[nH]1`, -0.9%.
For `O=C(CCCn1c(=O)oc2ccccc21)Nc1cccnc1`, the inhibition is -0.71%.
As to `C=CCn1c(COc2cccc3cccnc23)nnc1SCC(=O)OC`, the inhibition is 6.46%.
Take `Cc1nnc(SCC(=O)N(C(C)C)C(C)C)nc1C`: the inhibition is 3.33%.
Under `CC(C)OC(=O)c1sc2nc3c(cc2c1N)C(=O)CCC3` stands 1.67%; under `CC(Sc1nncn1C)C(=O)Nc1ccccc1-c1ccccc1` (stereo unspecified), -1.58%; under `COc1ccc(CCNC(=O)CSc2nnc(CNC(=O)c3cccs3)o2)cc1OC`, 1.4%.
Under `CN1c2ccccc2-c2nc3ccccc3n2C1c1ccco1` (stereo unspecified) stands -10.8%; under `CCOC(=O)N1CCC(Nc2c(NCCCN3CCN(c4ccc(OC)cc4)CC3)c(=O)c2=O)CC1`, 4.27%; under `O=c1c(F)cn(C2CCCO2)c(=O)n1Cc1ccccc1Cl` (stereo unspecified), -1.02%.
Under `O=C(CSc1nnc2ccccn12)c1ccccc1` stands 8.89%.
With `CCCCNc1nc2c(c(=O)n(C)c(=O)n2C)n1Cc1cccc(OC)c1`, the inhibition was 0.69%.
On to `COc1ncnc2c1N=C1CC(C)(C)CC(N)=C1S2`, for which the inhibition was -1.8%.
Then `COc1c(O)cccc1-c1nnn(CCC(=O)OCC(=O)c2ccccc2)n1`, with 0.08%; and `Cc1cc(C)c(S(=O)(=O)NCCCN2CCOCC2)cc1Br`, with 1.5%; and `O=C(Nc1nc2ccc(S(=O)(=O)N3CCCC3)cc2s1)C1CCCO1` (stereo unspecified), with -0.69%.
Then `CCOC(=O)N1CCN(CC(=O)n2c(C)c(C)c3ccccc32)CC1`, with -1.09%.
Then `Nc1scc(-c2ccncc2)c1Cl`, with 3.27%; and `COc1ccc(NC2CC(=O)N(C)C2=O)cc1` (stereo unspecified), with -3.47%; and `Cc1ccc2nc(NC(=O)C3CCN(S(=O)(=O)c4ccc5c(c4)oc(=O)n5C)CC3)sc2c1`, with 4.26%.
On to `CCOc1ccccc1C(=O)NCc1ccco1`, for which the inhibition is -3.58%.
Under `N#Cc1c(N)n(CCOC(=O)c2ccc(Cl)cc2)c2nc3ccccc3nc12` stands 0.87%; under `Cc1nonc1NC(=O)c1ccccc1Br`, -1.31%; under `O=C(O)C1CCCCC1C(=O)Nc1ccc(Cl)cc1` (stereo unspecified), -2.32%.
Then `COc1cccc(N2CCN(C(=O)C3CCCN(S(=O)(=O)c4cnc[nH]4)C3)CC2)c1` (stereo unspecified), with -4.17%.
Then `Cc1cc(=O)oc(C)c1C(=O)NC1CC(C)(C)NC(C)(C)C1`, with 5.11%; and `CCOC(=O)N1CCC(NC(=O)CCc2cn(C)c3ccccc23)CC1`, with -2.17%.
On to `COc1ccc(CCN2C(=O)c3[nH]nc(-c4ccccc4O)c3C2c2ccc(C)cc2)cc1OC` (stereo unspecified), for which the inhibition was -1.75%.
Under `COCc1cc(C)nc(Nc2cc(C)ccc2C)c1C#N` stands 4.86%; under `CCCCOC(=O)c1[nH]c(C)c(C(=O)OC)c1C`, 4.33%.
Then `Fc1ccc(Br)cc1/C=N/n1cnnc1`, with 3.66%.
Under `CCOC(=O)C1CCCN(C(=O)C2CCN(c3nnc(-n4cccc4)s3)CC2)C1` (stereo unspecified) stands 5.94%; under `CCOc1ccc2c(c1)cc(CN(C(=O)CC)C1CCCCC1)c1nnnn12`, 10.1%; under `CCN(CC)CCCNC(=O)c1cc(-c2cccc(Cl)c2)on1`, 4.03%.
Regarding `Cn1c(CNc2nc(-c3ccccc3)cs2)nnc1SCC(=O)c1ccccc1`, the inhibition was -1.17%.
Then `Cc1cccc(N2CCN(C(=O)C3CCN(S(=O)(=O)c4cnc[nH]4)CC3)CC2)c1C`, with 44.5% (active); and `CCCCC(=O)Nc1ccc(C(=O)NCCCn2ccnc2)cc1`, with -0.94%; and `Cc1ccccc1-c1ccc(Nc2ccc(C(=O)N3CCOCC3)cc2)nn1`, with 6.18%.
Then `Cc1ccc(NC(=O)C2CCCN(S(=O)(=O)c3c(C)noc3C)C2)c(C)c1` (stereo unspecified), with -0.58%.
Then `O=C(Nc1ccccc1)c1cccnc1Nc1ccccc1`, with -3.06%; and `O=C(NCC(F)(F)F)Nc1nnc(C(F)(F)F)s1`, with 2.4%; and `O=C(OCC(O)C(O)COC(=O)c1ccccc1)c1ccccc1` (stereo unspecified), with 0.46%.
Regarding `C=CCOc1ccc(/C=N/n2cncn2)cc1OC`, the inhibition is 1.3%.
Then `c1ccc(CCC2=NCCn3cccc32)cc1`, with 4.22%; and `O=C(CN(CC1CCCO1)C(=O)CNS(=O)(=O)c1ccccc1)NCc1ccccc1` (stereo unspecified), with 6.19%.
`Cc1ccc(CC2CC(=O)N(c3ccc4c(c3)OCCO4)C2=O)cc1` (stereo unspecified): the inhibition is 3.98%.
Under `COC(=O)C1=C(C)OC(N)=C(C#N)C1c1cc(OC)ccc1OC` (stereo unspecified) stands 4.88%.
Then `CC1(C)C/C(=C(/C#N)C(N)=O)CCO1`, with 9.43%.
Then `Cc1cccc(-c2noc(-c3ccc(F)cc3)n2)c1`, with 3.17%.
With `Cc1ccc(-n2c(Cc3cccs3)nnc2SCC(=O)OC(C)C)cc1`, the inhibition was 11.1%.
Under `Cc1ccc(F)cc1NC(=O)Cc1nn(C)c(=O)c2ccccc12` stands 2.55%.
Then `Cc1ccc(-n2c(N)c(C(=O)N3CCOCC3)sc2=S)c(C)c1`, with -2.06%; and `CCCOc1ccc(C2C(C(=O)c3ccc(C)o3)=C(O)C(=O)N2CCCn2ccnc2)cc1` (stereo unspecified), with 2.38%.
